Screening results deposited in PubChem by several laboratories.
Sampled rows, rich in hits. Any-hit rate of the full collection: about 2.9%.
KKLEB cytotox: cytotoxicity in KKLEB CF airway cells, primary screen, cytotoxicity control for CF NF-kB inhibitor project, cell-based, uHTS, fluorescence assay plates | KKLEB CF airway cells viability, ATPlite luminescence, overnight; stronger effect = lower value; cells stimulated with P. aeruginosa culture filtrate | activity change (cytotoxicity), % at 5 µM | 360,000 tested, 0.36% active | AID 602141, 2011;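 active = corrected activity change at or below -50% at 5 µM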
Shn3 inh set2: reduction of Shn3 3'UTR firefly luciferase signal, primary screen, Schnurri-3 inhibitor project, cell-based, Clone20 osteoblasts, set 2; inhibition, % at 12.5 µM; 360,000 tested, 0.52% active; Clone20 osteoblast Shn3 3'UTR firefly luciferase, 24 h;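 active = mean inhibition of at least 75% with every replicate also reaching 75%; inconclusive = mean inhibition at least 75% but some replicate below; inactive = mean inhibition below 75%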
Peg3 prom inh: Peg3 promoter-driven luciferase inhibitors, primary screen, cell-based, HeLa, luciferase luminescence; HeLa PEG-Prom luciferase reporter, overnight; inhibition, % at 20 µM; 360,000 tested, 1.7% active; AID 588405, 2011;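 active = inhibition of at least 50% at 20 µM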
EBV LMP1 NFkB: EBV LMP1-driven NF-kappaB luciferase reporter inhibitors, primary screen, cell-based, luminescence, single point; inhibition, % at 12.5 µM; AID 504558, 2011; LMP1-induced NF-kappaB luciferase reporter cells; 350,000 tested, 0.69% active; in the data active = inhibition above about 41%; inconclusive = no clear call, values can overlap the other calls
CF NFkB block: inhibitors of PAF-induced NF-kB signaling, primary screen, cell-based, GFP fluorescence, uHTS; KKLEB NF-kB-GFP reporter, GFP fluorescence overnight; inhibition, % at 5 µM; 360,000 tested, 0.86% active;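 active = at least 50% inhibition at 5 µM, scaled per plate between neutral and stimulator controls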;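 note: PAF is a Pseudomonas aeruginosa culture filtrate used as stimulus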
HIF-2a inh: HIF-2a reporter inhibitors, primary screen, luminescence, 786-0 RCC cells; 360,000 tested, 0.72% active; inhibition, % at 18.8 µM; 786-0 RCC cells HIF-2a reporter, luciferase luminescence, overnight; AID 624352, 2012;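 active = inhibition of the luminescence signal of 40% or more relative to plate controls, in a single-dose primary screen at 18.75 µM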
Mdm2-MdmX confirm: retested Mdm2-MdmX interaction blockers, confirmation, cell-based, luminescence, single concentration, set 2; shares compounds with HIF-2a inh; SaOS-2 split-luciferase Mdm2/MdmX complementation; inhibition, % at 8 µM; 740 tested, 99% active;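 active = mean inhibition of the luminescence signal across two replicates at or above 26 percent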
HIF-2a inh conf: HIF-2a reporter inhibitor retest, confirmation, luminescence, 786-0 RCC cells; shares compounds with HIF-2a inh; HIF-2a luciferase reporter luminescence, overnight; inhibition, % at 18.8 µM; 1,800 tested, 56% active; AID 651580, 2012;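 active = mean inhibition across four replicates of at least 40 percent at the single tested concentration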
HIF-1a counter: HIF-1a luciferase reporter signal reduction – MiaPaCa-2 cells, single concentration, counter-screen for HIF-2a inhibitor project, confirmation; shares compounds with HIF-2a inh; MiaPaCa-2 HIF-1a luciferase reporter, desferoxamine, overnight; inhibition, % at 18.8 µM; 1,800 tested, 72% active;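 active = mean inhibition of the reporter signal across four replicates at the single tested dose of 50% or more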
A number is an active result; i = inactive; ? = inconclusive; nt = no result given; ! = repeats disagree.

SMILES	KKLEB cytotox	Shn3 inh set2	Peg3 prom inh	EBV LMP1 NFkB	CF NFkB block	HIF-2a inh	HIF-2a inh conf	HIF-1a counter	others
COc1cccc(-c2cnc(C(O)c3ccc(C)c(F)c3)[nH]2)c1 (stereo unspecified)	i	i	i	nt	i	i	nt	nt
COc1cc(OC)cc(-c2cc3nc(C)c(CCC(=O)Nc4nc(C)cs4)c(C)n3n2)c1	i	i	i	i	i	43	55	i
CCc1cccc(CC)c1NC(=O)/C(C#N)=C/c1ccccc1C(F)(F)F	-56	i	107	i	69	92	97	102
N#Cc1c(NC(=O)CSc2ncn[nH]2)sc2c1CCCCC2	i	i	i	i	i	90	96	70
COc1cc(OC)nc(Nc2nc(C(N)Cc3ccc(C(F)(F)F)cc3)cs2)n1 (stereo unspecified)	i	i	115.0	nt	i	70.4	i	104.7
COc1ccc(-c2csc3ncnc(NCCCO)c23)cc1	i	i	i	52	i	41	i	i
CC(C)=CCC/C(C)=C/CNC(=O)C[C@H]1C[C@H](C(=O)N2CCOCC2)[C@@]2(CCC3CCCC3)c3[nH]c4cc(CCC(=O)N(C)C)ccc4c3CCN2C1=O	i	i	i	i	i	79.6	i	105.7
O=C(Nc1ccc2c(c1)OCO2)c1ccccn1	i	i	i	i	i	i	nt	nt
Clc1ccc(CSc2nnc(-c3ccc4c(c3)OCO4)o2)cc1	i	i	i	i	i	i	nt	nt
COc1cccc(N2CCN(C(=O)c3nc4nc(C)cc(C)n4n3)CC2)c1	i	i	i	i	i	i	nt	nt
COc1ccc(CN2CCN(C(=O)CCC(=O)c3ccc(C)s3)CC2)cc1OC	i	i	i	i	i	i	nt	nt
O=c1cc(CSc2ccc(Cl)cc2)nc(-c2ccccc2)[nH]1	i	i	i	i	i	i	nt	nt
COc1ccccc1CC(=O)N(Cc1ccccc1)c1ccc(C)cc1	i	i	i	i	i	i	nt	nt
C=C1C(=O)C=C[C@]2(C)C[C@@H]3OC(=O)[C@](C)(O)[C@H]3C[C@@H]12	i	i	91	i	i	40	i	98
O=C(/C(=C/c1ccc(Cl)cc1)c1nc2ccccc2[nH]1)c1cccs1	-61	88	106	i	98	93	nt	nt	Mdm2-MdmX confirm=102
CCOC(=O)CCc1ccc(NC(=O)/C=C/c2ccc([N+](=O)[O-])o2)cc1	i	i	i	i	i	91	54	107
O=[N+]([O-])c1c(Nc2ccccc2O)cc(Cl)c2nonc12	i	97	100	79	80	95	98	99	Mdm2-MdmX confirm=103
O=C(NCCCN1CCOCC1)c1cc(-c2ccc(Br)cc2)on1	i	i	i	i	i	57.5	i	61.7
Cc1ccc(S(N)(=O)=O)cc1	i	i	i	i	i	i	nt	nt
CCc1ccc(S(=O)(=O)Nc2nnc(N)s2)cc1	i	i	i	i	i	i	nt	nt
O=C(NC1CCCCC1)c1n[nH]c2c1CCCCC2	i	i	55.6	53.7	i	44.4	74.7	74.2
NS(=O)(=O)c1ccc(N/N=C2/CCCCC2C2CCCCC2)c([N+](=O)[O-])c1 (stereo unspecified)	i	i	i	i	i	55	i	104
CC(C)Oc1ccc(S(=O)(=O)N2CCOCC2)cc1NC(=O)c1cccc(S(=O)(=O)N2CCCC2)c1	i	i	i	i	i	i	nt	nt
O=[N+]([O-])c1c(NCCCO)cc(Sc2ccc(Cl)cc2)c2nonc12	i	94	98	48	i	96	52	106
Cc1cccc(-n2ccnc2SCC(=O)c2c(N)n(C3CC3)c(=O)[nH]c2=O)c1C	i	i	i	i	i	i	nt	nt
SMILES	KKLEB cytotox	Shn3 inh set2	Peg3 prom inh	EBV LMP1 NFkB	CF NFkB block	HIF-2a inh	HIF-2a inh conf	HIF-1a counter	others
CCCC[C@@H](CN[C@H](C)CNC)NCC1CCC(C(C)(C)C)CC1 (stereo partly specified)	nt	nt	nt	nt	nt	nt	nt	nt	Mdm2-MdmX confirm=103
COc1ccc(C(=O)NC(=S)Nc2cc3oc4ccccc4c3cc2OC)cc1	i	i	i	i	i	i	nt	nt
COc1cc(OC)nc(-n2ncc(Br)c(Br)c2=O)n1	-94	97	104	65	91	92	100	106
COc1ccc(C(=O)N2CCC(n3nccc3NC(=O)C3CCOC3)CC2)cc1 (stereo unspecified)	i	i	i	i	i	i	nt	nt
O=S(=O)(CCSc1nc2ccccc2o1)c1nc2ccccc2s1	i	i	i	i	57	57	70	90
N#Cc1ccccc1CSc1nc(N)cc(N)n1	i	i	i	i	i	i	nt	nt
Cc1c(C(=O)N(C)C)sc2nc(-c3ccccn3)[nH]c(=O)c12	i	i	i	i	i	i	nt	nt
CCC(C)NC(=O)C1CC(=O)N(CCc2ccc(F)cc2)C1 (stereo unspecified)	i	i	i	i	i	i	nt	nt
CN1C(=O)c2cccc(NCCCN3C(=O)c4ccccc4C3=O)c2C1=O	i	i	i	i	i	i	nt	nt
COC(=O)c1ccc2nc(Nc3nc4c(F)cc(F)cc4s3)sc2c1	i	i	75.3	i	i	90.2	93.6	90.3
Cc1cc(C)n(CCNC(=O)[C@H]2O[C@@H](n3cnc4c(N)ncnc43)[C@H](O)[C@@H]2O)n1	i	i	i	nt	i	i	nt	nt
CCOc1ccc2c(c1)/C(=C(\C(Cl)=C(Cl)Cl)[N+](=O)[O-])N2	i	i	i	i	i	i	nt	nt
O=C1C=CC(=O)N1CCNc1ncc(C(F)(F)F)cc1Cl	i	86	108	i	60	i	nt	nt	Mdm2-MdmX confirm=103
CCN(CC)CCNC(=O)Cc1nn(CC)c(=O)c2ccccc12	i	i	i	i	i	i	nt	nt
C[C@]12C=CC(=O)C=C1CCC1C2CC[C@@]2(C)C1CCC21OCCO1 (stereo partly specified)	i	i	i	i	i	i	nt	nt
O=C(O)c1ccc2nc(-c3ccco3)c(-c3ccco3)nc2c1	i	i	i	i	i	i	nt	nt
Cc1ccc(S(=O)(=O)N2CCOCC2)cc1NC(=O)CN1CCN(c2ccc(O)cc2)CC1	i	i	i	i	i	46	44	98
CN1CCN(C(=O)CCN2C(=O)/C(=C\c3ccc(Cl)cc3)SC2=S)CC1	i	i	i	i	i	i	nt	nt
O=C(CCCN1C(=O)/C(=C/c2ccccc2)SC1=S)N1CCOCC1	i	i	i	i	i	i	nt	nt
